Assay results from the supplement of paper PMC11732987, “Enantioselective OTUD7B fragment discovery through chemoproteomics screening and high-throughput optimisation” (Communications Chemistry, 2025).

Tests used:
Experiment in all cases: log2 ratio of Biotin-Ahx-Ub-VS probe labelling (fragment/DMSO); higher = less target engagement (more negative = stronger competition), active = hit call of the paper (q ≤ 0.05, log2 ratio ≤ -1)
Settings in all cases: compound concentration: 200 uM; treatment time: 3 h
USP19 = biological target: T1, USP19 (UniProt O94966)
T1 sequence (whole entry): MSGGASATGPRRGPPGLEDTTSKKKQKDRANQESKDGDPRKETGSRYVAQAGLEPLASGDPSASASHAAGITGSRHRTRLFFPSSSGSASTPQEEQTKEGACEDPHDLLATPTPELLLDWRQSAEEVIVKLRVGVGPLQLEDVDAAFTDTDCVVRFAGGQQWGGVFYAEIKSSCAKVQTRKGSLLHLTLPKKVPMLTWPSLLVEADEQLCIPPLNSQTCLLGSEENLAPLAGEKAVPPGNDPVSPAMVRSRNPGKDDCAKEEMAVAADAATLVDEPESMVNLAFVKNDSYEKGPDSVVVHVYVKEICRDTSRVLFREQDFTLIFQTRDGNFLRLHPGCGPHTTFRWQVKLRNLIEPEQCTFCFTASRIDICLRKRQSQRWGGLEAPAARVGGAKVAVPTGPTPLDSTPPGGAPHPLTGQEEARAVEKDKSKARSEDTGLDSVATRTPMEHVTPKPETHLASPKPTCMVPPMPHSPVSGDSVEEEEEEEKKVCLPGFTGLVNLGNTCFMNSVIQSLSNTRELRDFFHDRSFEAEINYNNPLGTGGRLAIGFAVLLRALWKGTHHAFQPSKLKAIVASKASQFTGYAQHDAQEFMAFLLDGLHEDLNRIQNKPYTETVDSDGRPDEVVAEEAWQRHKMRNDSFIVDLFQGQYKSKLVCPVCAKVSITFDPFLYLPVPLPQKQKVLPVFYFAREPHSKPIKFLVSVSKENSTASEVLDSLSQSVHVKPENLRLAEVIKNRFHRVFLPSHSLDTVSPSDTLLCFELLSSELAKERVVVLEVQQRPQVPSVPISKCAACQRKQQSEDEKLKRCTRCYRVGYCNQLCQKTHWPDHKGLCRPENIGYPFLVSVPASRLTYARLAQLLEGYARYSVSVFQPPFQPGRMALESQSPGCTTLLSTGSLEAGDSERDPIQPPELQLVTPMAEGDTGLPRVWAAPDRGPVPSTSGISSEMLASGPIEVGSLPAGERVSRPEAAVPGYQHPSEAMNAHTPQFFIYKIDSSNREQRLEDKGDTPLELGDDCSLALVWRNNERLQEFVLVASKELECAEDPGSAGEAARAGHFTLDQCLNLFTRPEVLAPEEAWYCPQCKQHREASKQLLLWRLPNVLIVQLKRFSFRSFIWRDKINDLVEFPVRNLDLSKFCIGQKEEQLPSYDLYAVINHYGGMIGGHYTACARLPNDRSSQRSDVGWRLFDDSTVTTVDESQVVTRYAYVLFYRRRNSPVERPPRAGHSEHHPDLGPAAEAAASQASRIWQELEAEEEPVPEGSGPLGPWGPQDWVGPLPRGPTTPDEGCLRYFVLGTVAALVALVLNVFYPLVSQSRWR
Outline: (§1)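 Labelled DUBs from HEK293T lysate were NeutrAvidin-enriched, digested with LysC and trypsin, and run by diaPASEF LC-MS/MS. Before that, each 495 µg sample in Tris/CHAPS/IGEPAL buffer with protease inhibitors was treated in triplicate with fragment at 200 µM or vehicle for 3 h, then with Biotin-Ahx-Ub-VS at 0.5 µM final for 1 h. Values are average log2 ratios of fragment over vehicle by unpaired t-test, based on global-median-normalised Spectronaut label-free quantities from proteins with ≥2 unique peptides.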

USP22 = biological target: T2, USP22 (UniProt Q9UPT9)
T2 sequence (whole entry): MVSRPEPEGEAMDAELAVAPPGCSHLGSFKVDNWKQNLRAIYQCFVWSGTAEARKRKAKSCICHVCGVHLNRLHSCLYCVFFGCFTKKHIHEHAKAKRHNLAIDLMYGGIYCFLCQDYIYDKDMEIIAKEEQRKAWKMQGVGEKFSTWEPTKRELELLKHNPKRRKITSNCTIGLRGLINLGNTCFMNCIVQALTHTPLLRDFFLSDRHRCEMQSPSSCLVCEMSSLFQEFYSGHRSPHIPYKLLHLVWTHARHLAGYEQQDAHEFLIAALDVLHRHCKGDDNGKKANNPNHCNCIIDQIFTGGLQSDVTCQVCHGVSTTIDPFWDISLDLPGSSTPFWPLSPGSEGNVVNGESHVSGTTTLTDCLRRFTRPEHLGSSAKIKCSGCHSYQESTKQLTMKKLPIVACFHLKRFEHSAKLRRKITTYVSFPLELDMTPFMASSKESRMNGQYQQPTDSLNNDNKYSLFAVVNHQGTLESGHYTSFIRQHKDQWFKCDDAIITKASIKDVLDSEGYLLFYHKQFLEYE
Outline: as §1

USP24 = USP24 (UniProt Q9UPU5)
Chain of USP24 (Q9UPU5 whole entry): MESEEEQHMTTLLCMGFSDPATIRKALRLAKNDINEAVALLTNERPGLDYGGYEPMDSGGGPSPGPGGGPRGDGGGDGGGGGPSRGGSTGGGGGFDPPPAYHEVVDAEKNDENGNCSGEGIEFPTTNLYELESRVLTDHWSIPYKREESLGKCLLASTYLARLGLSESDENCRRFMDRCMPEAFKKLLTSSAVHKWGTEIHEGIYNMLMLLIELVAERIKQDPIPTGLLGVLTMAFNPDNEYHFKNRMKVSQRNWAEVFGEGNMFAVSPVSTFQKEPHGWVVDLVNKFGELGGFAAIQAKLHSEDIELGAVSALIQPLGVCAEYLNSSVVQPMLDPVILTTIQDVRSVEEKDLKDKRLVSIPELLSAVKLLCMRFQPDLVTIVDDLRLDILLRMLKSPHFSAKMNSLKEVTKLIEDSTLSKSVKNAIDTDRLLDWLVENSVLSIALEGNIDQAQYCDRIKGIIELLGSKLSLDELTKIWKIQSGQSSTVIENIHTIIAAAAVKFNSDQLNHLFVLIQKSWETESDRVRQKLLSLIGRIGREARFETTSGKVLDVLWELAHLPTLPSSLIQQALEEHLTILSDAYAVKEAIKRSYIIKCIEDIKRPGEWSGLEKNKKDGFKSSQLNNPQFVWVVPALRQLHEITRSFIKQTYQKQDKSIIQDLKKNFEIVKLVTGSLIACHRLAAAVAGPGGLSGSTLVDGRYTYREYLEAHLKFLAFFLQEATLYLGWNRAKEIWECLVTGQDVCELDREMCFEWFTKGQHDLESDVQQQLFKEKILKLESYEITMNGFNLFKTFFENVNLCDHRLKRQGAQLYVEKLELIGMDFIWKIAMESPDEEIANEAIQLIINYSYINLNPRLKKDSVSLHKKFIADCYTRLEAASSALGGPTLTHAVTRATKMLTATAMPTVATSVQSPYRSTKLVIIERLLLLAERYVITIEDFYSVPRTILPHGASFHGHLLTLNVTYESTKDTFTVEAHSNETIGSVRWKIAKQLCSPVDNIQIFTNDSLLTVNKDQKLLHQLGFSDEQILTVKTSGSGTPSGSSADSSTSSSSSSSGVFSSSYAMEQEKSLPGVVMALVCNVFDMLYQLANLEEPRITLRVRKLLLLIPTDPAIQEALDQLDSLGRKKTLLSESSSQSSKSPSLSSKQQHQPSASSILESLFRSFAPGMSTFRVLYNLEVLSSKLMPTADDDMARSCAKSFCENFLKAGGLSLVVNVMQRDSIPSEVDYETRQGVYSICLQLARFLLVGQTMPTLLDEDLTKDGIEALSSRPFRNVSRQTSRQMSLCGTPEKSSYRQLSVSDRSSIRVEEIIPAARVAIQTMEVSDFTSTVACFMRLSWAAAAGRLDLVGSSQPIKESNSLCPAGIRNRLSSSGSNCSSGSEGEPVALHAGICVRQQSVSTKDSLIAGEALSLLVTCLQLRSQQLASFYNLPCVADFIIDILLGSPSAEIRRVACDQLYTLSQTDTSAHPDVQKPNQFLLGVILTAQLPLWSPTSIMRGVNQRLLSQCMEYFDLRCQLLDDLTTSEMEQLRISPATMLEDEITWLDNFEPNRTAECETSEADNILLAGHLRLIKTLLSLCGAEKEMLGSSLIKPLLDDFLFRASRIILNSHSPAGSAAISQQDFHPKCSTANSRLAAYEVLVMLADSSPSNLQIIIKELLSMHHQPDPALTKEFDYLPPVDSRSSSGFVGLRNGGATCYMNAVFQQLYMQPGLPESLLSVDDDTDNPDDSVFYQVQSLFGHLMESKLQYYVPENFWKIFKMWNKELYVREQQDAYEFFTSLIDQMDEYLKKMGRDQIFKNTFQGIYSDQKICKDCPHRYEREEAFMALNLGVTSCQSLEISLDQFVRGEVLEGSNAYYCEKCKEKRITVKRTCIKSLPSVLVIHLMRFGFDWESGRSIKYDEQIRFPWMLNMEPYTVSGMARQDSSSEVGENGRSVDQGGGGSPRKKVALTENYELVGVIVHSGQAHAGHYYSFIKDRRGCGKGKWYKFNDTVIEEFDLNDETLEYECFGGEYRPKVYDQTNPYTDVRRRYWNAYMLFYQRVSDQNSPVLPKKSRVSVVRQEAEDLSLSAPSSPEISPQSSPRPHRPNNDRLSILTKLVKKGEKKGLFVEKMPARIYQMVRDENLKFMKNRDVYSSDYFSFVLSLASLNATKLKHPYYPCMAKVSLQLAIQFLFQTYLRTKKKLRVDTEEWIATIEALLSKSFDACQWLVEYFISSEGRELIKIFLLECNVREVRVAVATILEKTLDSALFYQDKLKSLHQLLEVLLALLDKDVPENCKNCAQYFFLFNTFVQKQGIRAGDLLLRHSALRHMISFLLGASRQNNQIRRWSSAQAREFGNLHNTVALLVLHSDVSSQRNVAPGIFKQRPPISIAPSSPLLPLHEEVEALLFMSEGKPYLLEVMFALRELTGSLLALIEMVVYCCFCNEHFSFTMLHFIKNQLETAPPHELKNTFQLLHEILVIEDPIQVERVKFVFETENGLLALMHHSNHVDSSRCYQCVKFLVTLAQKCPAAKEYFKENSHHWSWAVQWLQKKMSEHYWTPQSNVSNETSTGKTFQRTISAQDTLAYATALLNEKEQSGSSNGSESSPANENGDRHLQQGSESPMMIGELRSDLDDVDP
Outline: as §1

USP25 = biological target: T3, USP25 (UniProt Q9UHP3)
T3 sequence (whole entry): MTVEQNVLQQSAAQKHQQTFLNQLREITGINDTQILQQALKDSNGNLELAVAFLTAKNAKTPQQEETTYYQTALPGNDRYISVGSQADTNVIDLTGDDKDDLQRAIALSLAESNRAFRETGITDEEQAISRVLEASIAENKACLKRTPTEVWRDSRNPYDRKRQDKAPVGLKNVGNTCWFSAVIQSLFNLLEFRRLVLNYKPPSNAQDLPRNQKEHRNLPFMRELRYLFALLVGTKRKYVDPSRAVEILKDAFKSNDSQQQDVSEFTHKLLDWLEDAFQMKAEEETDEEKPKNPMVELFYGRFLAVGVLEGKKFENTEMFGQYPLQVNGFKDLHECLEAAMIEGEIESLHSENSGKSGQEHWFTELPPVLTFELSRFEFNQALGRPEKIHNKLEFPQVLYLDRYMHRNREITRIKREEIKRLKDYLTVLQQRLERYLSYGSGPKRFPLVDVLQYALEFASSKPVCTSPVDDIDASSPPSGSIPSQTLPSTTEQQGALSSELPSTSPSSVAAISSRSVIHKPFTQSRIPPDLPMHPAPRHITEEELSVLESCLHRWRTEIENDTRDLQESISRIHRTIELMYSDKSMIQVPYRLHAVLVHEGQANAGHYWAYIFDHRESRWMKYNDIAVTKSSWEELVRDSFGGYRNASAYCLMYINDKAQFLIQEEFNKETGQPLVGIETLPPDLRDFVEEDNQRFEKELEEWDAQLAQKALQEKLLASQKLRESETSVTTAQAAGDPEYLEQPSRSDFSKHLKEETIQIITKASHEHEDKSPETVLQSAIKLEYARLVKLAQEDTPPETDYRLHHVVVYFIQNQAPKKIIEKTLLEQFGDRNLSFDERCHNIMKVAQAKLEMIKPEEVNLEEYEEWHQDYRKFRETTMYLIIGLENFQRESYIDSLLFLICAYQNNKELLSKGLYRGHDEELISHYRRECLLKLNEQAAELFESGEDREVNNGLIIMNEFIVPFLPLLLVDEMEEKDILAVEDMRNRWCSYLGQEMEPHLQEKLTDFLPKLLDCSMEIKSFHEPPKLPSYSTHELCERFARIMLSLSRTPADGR
Outline: as §1

USP28 = biological target: T4, USP28 (UniProt Q96RU2)
T4 sequence (whole entry): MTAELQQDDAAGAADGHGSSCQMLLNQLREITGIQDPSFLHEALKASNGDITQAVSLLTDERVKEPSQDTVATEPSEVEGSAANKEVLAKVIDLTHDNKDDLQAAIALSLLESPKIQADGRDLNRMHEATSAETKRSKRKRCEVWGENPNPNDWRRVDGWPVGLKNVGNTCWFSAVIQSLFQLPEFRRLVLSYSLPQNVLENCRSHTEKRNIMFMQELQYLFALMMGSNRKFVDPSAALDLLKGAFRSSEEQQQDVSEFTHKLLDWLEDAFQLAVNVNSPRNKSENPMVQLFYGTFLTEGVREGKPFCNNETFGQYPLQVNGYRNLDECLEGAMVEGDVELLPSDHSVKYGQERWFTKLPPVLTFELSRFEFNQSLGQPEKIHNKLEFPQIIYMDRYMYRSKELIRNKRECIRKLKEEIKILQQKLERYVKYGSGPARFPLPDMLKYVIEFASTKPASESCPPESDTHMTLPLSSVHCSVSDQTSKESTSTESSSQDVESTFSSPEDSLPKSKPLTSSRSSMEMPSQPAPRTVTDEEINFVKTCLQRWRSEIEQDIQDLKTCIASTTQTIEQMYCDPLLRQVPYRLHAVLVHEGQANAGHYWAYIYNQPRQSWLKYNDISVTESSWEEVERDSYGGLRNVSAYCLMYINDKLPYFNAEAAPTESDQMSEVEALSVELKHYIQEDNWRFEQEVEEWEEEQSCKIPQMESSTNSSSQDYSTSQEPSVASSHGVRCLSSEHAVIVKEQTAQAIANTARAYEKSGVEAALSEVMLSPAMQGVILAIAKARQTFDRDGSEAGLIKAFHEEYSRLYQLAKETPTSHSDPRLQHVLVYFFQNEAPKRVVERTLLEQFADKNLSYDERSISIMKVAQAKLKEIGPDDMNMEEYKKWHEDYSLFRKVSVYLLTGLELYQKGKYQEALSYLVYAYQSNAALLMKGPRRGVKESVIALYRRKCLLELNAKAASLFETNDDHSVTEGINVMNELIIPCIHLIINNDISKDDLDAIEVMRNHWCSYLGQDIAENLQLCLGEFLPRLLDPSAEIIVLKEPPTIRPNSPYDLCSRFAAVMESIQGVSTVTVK
Outline: as §1

Measured: log2 ratio of Biotin-Ahx-Ub-VS probe labelling

COc1ccccc1C(C)NC(=O)CCl (stereo not given)
inactive: USP19 -0.243 | USP22 -0.46 | USP24 -0.363 | USP25 -0.536 | USP28 -0.666
